Results on five molecules are retold here after PubChem BioAssay.

Results filed as inconclusive are left out. The source made the active and inactive calls.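 How the source made its calls, unless noted: active means aptamer binding inhibition above 30%, about 3 SD of noise from non-fluorescent compounds; inactive means inhibition at or below 30%.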

Assay [1] is described as follows: yeast TOR pathway RPL19A-GFP modulators, primary screen, cell-based, S. cerevisiae, multiplex flow cytometry (AID 1862; in the data active means percent of DMSO control GFP below about 86%;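 further: lower values mimic rapamycin by blocking the RPL19A rise seen in DMSO cells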). The note with it: S. cerevisiae RPL19A-GFP strain, flow cytometry fluorescence, 3 h; at 10 µM; stronger effect = lower value.
Assay [2] can be described thus: modulators of MEP2-GFP levels in yeast, primary screen, S. cerevisiae, multiplex flow cytometry (AID 1867;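 active means GFP response, as percent of the DMSO control, above the screen-wide mean plus 3 SD, about 139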;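 further: median GFP channel fluorescence of barcode-gated MEP2-GFP cells measured by flow cytometry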). The note with it: S. cerevisiae MEP2-GFP strain, 3 h, at 10 µM, stronger effect = higher value, 100% means same as DMSO wells. On the technique in general: In flow cytometry, cells or beads pass a laser one at a time.
Assay [3] in a line: modulators of CIT2-GFP expression in yeast, primary screen, S. cerevisiae, GFP fusion, multiplex flow cytometry (AID 1870;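 active means percent response above a set limit, the screen-wide mean plus 3 SD, cut at about 130% in these data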;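 further: barcoded CIT2-GFP strain pooled with four other GFP strains with rapamycin as positive control; median GFP fluorescence per well over plate mean of DMSO wells so 100% = DMSO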). The note with it: 3 h, at 10 µM, stronger effect = higher value.
The nature of assay [4]: modulators of LAP4-GFP expression in yeast, primary screen, S. cerevisiae, multiplex flow cytometry (AID 1873;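 active means GFP signal, as percent of the solvent control, above the screen mean plus 3 SD, about 149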). The note with it: 3 h, at 10 µM, stronger effect = higher value.
Assay [5] can be described thus: modulators of AGP1-GFP expression in yeast TOR pathway, primary screen, cell-based, multiplex flow cytometry, S. cerevisiae (AID 1887;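 active means GFP signal above the screen-wide mean plus 3 SD, that is over about 124.5% of the solvent control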;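 further: AGP1-GFP fusion strain of S. cerevisiae within a five-strain barcoded multiplex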). The note with it: 3 h, at 10 µM, stronger effect = higher value.
Assay [6] in a line: inhibitors of CD8+ T cell-vesicle binding, pilot screen, LFA-1/ICAM-1 modulator project, MLPCN validation set, flow cytometry (AID 2523;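 active means response below a set limit, under 55% cells CD8-positive and vesicle-bound, and CD8 cells' 90th-percentile brightness under 279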;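 on vesicle binding response: mean PE anti-B7-1 fluorescence of CD8+ cells relative to row control; 100% = QL9-loaded vesicles with DMSO vehicle in the same plate row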). The note with it: 2C mouse CD8+ T cells, at 7 µM, stronger effect = lower value; double positive events: measured here: CD8+/vesicle+ event percentage.
Assay [7] concerns the target Integrin beta-1 (Homo sapiens) + Integrin alpha-4 (Homo sapiens) (UniProt P13612+P05556). As to the kind of experiment: inhibition of HUTS-21 binding to VLA-4, pilot screen, VLA-4 allosteric modulator project, U937 cells, HUTS-21 mAb, flow cytometry, validation set (AID 2674;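 active means inhibition above 50%, about 3 SD of the validation set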;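 further: antibody binding induced by the VLA-4 ligand LDV present at three times its Kd; 0% = LDV ligand with antibody and no compound and 100% = antibody without LDV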). The note with it: HUTS-21 LIBS mAb binding, at 6.7 µM, stronger effect = higher value, binding induced by LDV ligand.

Assay [8] is described as follows: superoxide lowering in aged yeast cells, pilot screen, validation compound set (AID 2706;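 active means superoxide response below 65% of plate, a cut near 3 SD across the whole screen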;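 further: yeast exposed to compound for one week at 30 degrees C before staining; 100% = mean of all compound wells on the same plate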). The note with it: S. cerevisiae aging, superoxide DHE fluorescence; at 10 µM, stronger effect = lower value.
Assay [9] concerns the target Beta-adrenergic receptor kinase 1 (Homo sapiens) (UniProt P25098). The assay is described as follows: GRK2 binders displacing RNA aptamer, biochemical, validation, human GRK2, bead flow cytometry (AID 488806). The note with it: bead-bound GRK2, FAM-aptamer displacement, at 10 µM, stronger effect = higher value.
The target of assay [10] is AP-2 complex subunit beta (Homo sapiens) (UniProt P63010). As to the kind of experiment: inhibitors of arrestin peptide binding to AP2, pilot screen, biochemical, validation set, GST-AP2 beads, flow cytometry (AID 504541;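 active means inhibition above 54%, about 3 SD of non-fluorescent compounds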;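 further: AP2 carries R879A mutation and is captured from E. coli lysate; bead-bound FITC arrestin peptide fluorescence measuring arrestin peptide binding to AP2; 0% = DMSO wells and 100% = excess unlabeled arrestin peptide control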). The note with it: FITC arrestin peptide, at 10 µM, stronger effect = higher value, AP2 beta2 appendage fragment, R879A mutant.
Sequence of AP-2 complex subunit beta (Homo sapiens) (P63010 whole entry, looked up, the tested form may be a part, one chain of several): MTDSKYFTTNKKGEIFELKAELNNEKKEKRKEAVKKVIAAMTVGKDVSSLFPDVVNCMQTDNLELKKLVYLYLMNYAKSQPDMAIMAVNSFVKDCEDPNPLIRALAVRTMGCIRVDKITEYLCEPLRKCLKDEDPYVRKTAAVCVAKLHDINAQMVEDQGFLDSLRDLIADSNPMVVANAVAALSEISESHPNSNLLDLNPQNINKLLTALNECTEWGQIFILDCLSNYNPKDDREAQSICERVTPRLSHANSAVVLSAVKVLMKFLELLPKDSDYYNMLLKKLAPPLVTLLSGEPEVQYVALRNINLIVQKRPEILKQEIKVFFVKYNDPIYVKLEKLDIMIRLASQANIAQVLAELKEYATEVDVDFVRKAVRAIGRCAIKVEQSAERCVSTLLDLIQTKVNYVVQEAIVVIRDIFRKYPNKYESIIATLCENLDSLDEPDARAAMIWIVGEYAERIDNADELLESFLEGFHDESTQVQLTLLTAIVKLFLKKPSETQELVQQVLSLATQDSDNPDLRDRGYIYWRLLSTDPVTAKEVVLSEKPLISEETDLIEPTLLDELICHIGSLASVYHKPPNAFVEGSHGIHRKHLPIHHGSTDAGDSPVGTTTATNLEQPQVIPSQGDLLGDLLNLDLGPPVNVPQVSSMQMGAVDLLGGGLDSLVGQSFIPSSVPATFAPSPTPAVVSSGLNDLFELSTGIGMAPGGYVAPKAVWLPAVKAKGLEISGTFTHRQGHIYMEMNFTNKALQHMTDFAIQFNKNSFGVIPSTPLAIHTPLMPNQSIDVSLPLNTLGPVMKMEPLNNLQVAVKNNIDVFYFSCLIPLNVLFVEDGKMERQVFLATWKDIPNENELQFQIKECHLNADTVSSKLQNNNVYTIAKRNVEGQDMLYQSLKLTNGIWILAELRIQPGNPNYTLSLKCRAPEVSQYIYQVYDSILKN
Assay [11] can be described thus: yeast V-ATPase proton transport modulators, S. cerevisiae, pHLuorin, HTS validation (AID 504600; in the data active means response above about 15%;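 further: plate controls were DMSO for no effect and reference compound for full effect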). The note with it: S. cerevisiae pHLuorin cytosolic pH, at 10 µM, stronger effect = higher value.
Assay [12] relates to anti-desmoglein-3 scFv antibody binding to human DSG3. As to the kind of experiment: inhibitors of anti-DSG3 scFv binding to DSG3, pilot screen, biochemical, validation compound set, bead-based, flow cytometry (AID 588368;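 active means binding below the plate cutoff, the plate median minus 3 SD, with a reading above zero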;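 further: signal is the median channel fluorescence of bead-bound GFP antibody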). The note with it: Protein G beads, DSG3-Fc, scFv-GFP binding, at 10 µM, stronger effect = lower value.
Assay [13] can be described thus: inhibitors of fungal efflux pumps CDR1, CDR2, MDR1, pilot screen, validation compound set, multiplex, phenotypic (AID 588506;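 active means efflux inhibition above 0.42, the validation set average plus 4 SD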;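 further: Nile Red retained in cells so higher fluorescence means more efflux inhibition; 0 = negative control wells and 1 = enniatin B 25 µM full block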). The note with it: S. cerevisiae pump-expressing triplex, Nile Red efflux flow cytometry; at 10 µM; stronger effect = higher value; the pumps come from Candida albicans.
The target in assay [14] is ATP-binding cassette sub-family B member 6 (Homo sapiens) (UniProt Q9NP58). The assay is described as follows: ABCB6 transporter inhibitors, pilot screen, K562-ABCB6 cells, flow cytometry, validation set (AID 588550;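 active means inhibition above the screen-wide mean plus 3 SD, about 51%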;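 further: 0% = DMSO wells and 100% = benzethonium chloride 70 µM positive control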). The note with it: K562-ABCB6 porphyrin accumulation, 1 h, at 10 µM, stronger effect = higher value.
Sequence of ATP-binding cassette sub-family B member 6 (Homo sapiens) (Q9NP58 whole entry, looked up): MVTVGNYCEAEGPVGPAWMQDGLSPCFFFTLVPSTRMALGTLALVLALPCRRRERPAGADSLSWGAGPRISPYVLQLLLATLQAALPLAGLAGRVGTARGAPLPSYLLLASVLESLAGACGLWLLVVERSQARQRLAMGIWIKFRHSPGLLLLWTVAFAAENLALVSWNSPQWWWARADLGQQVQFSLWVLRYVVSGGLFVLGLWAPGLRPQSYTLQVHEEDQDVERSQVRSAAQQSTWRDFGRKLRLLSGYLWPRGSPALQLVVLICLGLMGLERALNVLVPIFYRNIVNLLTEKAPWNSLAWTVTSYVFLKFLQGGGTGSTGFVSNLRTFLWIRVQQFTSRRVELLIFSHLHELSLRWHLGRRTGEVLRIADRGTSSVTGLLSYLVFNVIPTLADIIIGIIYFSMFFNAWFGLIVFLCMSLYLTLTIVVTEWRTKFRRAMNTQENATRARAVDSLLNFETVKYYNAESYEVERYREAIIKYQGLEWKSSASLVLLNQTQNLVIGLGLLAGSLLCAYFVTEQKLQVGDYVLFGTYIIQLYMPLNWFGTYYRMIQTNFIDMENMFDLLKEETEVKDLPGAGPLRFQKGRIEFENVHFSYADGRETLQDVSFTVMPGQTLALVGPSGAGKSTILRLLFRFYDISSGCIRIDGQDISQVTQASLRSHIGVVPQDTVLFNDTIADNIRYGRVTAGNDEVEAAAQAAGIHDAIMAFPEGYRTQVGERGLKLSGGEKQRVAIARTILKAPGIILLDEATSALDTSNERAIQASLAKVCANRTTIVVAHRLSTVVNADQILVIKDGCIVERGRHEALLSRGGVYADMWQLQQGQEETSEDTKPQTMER
Assay [15] is described as follows: promoters of myeloid differentiation in arrested cells, primary screen, cell-based, GFP/MAC1 double positive, flow cytometry, validation set (AID 588685;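 active means differentiation response of at least 50%, scaled between solvent and reference control, from cells with both markers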;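 further: compound exposure lasts four days before antibody staining and flow analysis; 0% = DMSO wells and 100% = 5 µM fulvestrant positive control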). The note with it: ER-HoxA9 marrow cells, stronger effect = higher value, normalized: vehicle 0, fulvestrant 100.

Sequence of Beta-adrenergic receptor kinase 1 (Homo sapiens) (P25098 whole entry, looked up): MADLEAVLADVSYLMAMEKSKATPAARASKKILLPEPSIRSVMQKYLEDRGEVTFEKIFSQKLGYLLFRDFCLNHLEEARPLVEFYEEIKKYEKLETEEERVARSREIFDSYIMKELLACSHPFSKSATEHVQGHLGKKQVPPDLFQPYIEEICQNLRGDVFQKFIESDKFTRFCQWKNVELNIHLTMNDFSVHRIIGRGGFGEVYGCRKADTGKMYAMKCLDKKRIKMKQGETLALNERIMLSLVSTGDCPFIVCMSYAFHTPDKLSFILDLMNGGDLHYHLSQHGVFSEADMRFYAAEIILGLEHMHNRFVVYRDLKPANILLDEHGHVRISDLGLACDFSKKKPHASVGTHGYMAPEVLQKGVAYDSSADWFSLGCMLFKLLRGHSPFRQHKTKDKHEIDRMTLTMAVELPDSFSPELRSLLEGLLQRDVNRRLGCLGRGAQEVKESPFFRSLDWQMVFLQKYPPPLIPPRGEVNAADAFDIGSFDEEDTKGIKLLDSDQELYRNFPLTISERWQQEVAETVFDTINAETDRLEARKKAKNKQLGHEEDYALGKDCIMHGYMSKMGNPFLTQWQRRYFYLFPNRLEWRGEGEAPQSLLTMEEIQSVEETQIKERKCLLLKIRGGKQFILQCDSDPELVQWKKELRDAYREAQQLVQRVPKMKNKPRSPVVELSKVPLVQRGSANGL
Sequence of Integrin beta-1 (Homo sapiens) + Integrin alpha-4 (Homo sapiens) (P05556 whole entry, looked up): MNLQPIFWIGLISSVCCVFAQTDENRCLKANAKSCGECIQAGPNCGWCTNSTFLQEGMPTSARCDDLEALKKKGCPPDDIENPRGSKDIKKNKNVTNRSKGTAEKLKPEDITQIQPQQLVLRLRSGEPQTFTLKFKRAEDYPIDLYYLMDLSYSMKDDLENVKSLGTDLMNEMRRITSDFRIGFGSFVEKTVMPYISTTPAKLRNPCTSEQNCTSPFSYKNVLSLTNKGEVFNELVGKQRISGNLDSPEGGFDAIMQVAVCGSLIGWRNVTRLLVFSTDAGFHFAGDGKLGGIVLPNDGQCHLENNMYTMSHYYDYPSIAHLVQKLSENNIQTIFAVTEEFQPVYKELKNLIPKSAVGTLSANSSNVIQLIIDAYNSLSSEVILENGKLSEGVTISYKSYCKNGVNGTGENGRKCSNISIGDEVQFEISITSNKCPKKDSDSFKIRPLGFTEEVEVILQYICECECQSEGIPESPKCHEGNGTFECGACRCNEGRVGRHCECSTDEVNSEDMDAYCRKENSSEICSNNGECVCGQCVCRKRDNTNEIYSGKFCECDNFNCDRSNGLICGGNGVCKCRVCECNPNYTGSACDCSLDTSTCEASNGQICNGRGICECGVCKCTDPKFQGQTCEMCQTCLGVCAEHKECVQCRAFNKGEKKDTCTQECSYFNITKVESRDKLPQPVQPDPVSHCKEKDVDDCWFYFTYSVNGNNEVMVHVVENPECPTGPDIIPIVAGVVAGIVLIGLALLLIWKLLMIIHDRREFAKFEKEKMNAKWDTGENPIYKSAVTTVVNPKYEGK
Sequence of Integrin beta-1 (Homo sapiens) + Integrin alpha-4 (Homo sapiens) (P13612 whole entry, looked up): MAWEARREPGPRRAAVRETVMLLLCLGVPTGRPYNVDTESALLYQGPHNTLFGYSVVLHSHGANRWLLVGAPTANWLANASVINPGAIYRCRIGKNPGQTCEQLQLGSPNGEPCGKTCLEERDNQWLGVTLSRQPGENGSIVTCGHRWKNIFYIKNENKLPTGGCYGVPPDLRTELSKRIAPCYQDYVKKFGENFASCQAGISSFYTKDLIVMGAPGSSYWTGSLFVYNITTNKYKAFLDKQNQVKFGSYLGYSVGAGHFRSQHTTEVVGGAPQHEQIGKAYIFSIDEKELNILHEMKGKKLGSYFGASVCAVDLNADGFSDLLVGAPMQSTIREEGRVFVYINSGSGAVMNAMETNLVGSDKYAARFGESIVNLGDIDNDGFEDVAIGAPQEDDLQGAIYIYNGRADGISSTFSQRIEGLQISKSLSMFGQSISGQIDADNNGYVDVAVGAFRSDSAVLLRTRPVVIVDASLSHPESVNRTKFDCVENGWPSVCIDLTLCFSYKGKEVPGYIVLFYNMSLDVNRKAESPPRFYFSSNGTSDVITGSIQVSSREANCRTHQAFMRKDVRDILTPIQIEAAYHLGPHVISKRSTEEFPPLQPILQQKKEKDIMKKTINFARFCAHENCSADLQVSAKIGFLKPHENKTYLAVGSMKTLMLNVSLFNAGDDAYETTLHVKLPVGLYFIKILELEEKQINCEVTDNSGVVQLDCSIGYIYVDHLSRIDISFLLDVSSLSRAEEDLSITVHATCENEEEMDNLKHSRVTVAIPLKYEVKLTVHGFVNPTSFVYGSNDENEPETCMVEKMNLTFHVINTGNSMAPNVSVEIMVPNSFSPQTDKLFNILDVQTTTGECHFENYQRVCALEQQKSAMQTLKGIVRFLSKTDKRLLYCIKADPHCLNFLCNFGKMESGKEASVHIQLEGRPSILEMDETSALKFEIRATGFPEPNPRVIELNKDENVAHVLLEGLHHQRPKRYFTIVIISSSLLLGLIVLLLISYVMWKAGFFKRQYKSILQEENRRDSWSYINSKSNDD

As a reminder, the inhibition is the drop in the measured response relative to a control, in per cent. For the molecule `COc1ccc(-c2noc(CCc3ccccc3)n2)cc1`, the percent of DMSO control GFP in [1] was 103% (inactive). The values for the GFP response vs DMSO in assay [2] and in assay [4] were 109% (inactive) and 101% (inactive), respectively. The percent response of DMSO control in [3] is 90% (inactive). Further, the GFP response, % of DMSO in [5] was 91.8% (inactive). In assay [6], this molecule yielded a double positive events of 56.4%. In [6], the vesicle binding response is 174% (inactive). Besides, the inhibition in assay [7] was 4.42% (inactive); in assay [10], 4.14% (inactive); in [14], 0% (inactive). For the same molecule, the superoxide response (% of plate) in assay [8] was 99.8% (inactive). For the same molecule, in assay [9], the aptamer binding inhibition was 0% (inactive). The response in assay [11] was -3.58% (inactive). In addition, the binding (% of control) in [12] is 111% (inactive). Moreover, the efflux inhibition (fraction of control) in assay [13] was 0.48 (active). Moreover, in assay [15], the differentiation response is -0.2% (inactive).
For `C[C@H](CS)C(=O)N1CCC[C@H]1C(=O)O`, the percent of DMSO control GFP in assay [1] is 106% (inactive). Further, the GFP response vs DMSO in [2] was 98.9% (inactive); in assay [4], 96.4% (inactive). In addition, in [3], the percent response of DMSO control is 109% (inactive). Besides, the GFP response, % of DMSO in assay [5] is 102% (inactive). This molecule returned a double positive events in assay [6] of 58.6%. In addition, in [6], the vesicle binding response is 186% (inactive). The inhibition in assay [7] is -2.11% (inactive); in [10] it was -2.44% (inactive); in assay [14], 8% (inactive). Moreover, in assay [8], the superoxide response (% of plate) is 97.4% (inactive). Further, the aptamer binding inhibition in [9] was 0% (inactive). Besides, the response in assay [11] was -1.86% (inactive). Further, the binding (% of control) in assay [12] was 96.7% (inactive). For the same molecule, in [13], the efflux inhibition (fraction of control) was -0.16 (inactive). The differentiation response in assay [15] is -29.3% (inactive).
Turning to `CC(C)NC(=O)C1(c2ccccc2)CCOCC1`, the percent of DMSO control GFP in [1] was 100% (inactive). The GFP response vs DMSO is 95.9% (inactive) in assay [2] and 99.4% (inactive) in assay [4]. In addition, the percent response of DMSO control in assay [3] is 104% (inactive). Besides, in assay [5], the GFP response, % of DMSO is 99.3% (inactive). This molecule yielded a double positive events in assay [6] of 62.2%. Moreover, the vesicle binding response in assay [6] was 191% (inactive). The values for the inhibition in assay [7], in assay [10] and in assay [14] were -51.5% (inactive), 3.27% (inactive) and 4% (inactive), respectively. Moreover, the superoxide response (% of plate) in assay [8] is 99.3% (inactive). Moreover, the aptamer binding inhibition in assay [9] was 4% (inactive). Also, the response in assay [11] was 0.02% (inactive). Also, the binding (% of control) in assay [12] was 98.2% (inactive). In addition, the efflux inhibition (fraction of control) in assay [13] was -0.01 (inactive). Further, the differentiation response in [15] is -0.2% (inactive).
`OC[C@H]1O[C@@H](n2cnc3c(NC4CCCC4)ncnc32)[C@H](O)[C@@H]1O`: the percent of DMSO control GFP in assay [1] is 96.8% (inactive). Also, the GFP response vs DMSO in [2] was 98.9% (inactive); in assay [4], 99.4% (inactive). The percent response of DMSO control in [3] was 98.8% (inactive). The GFP response, % of DMSO in [5] was 98.4% (inactive). For the same molecule, the double positive events in [6] is 52.6%. Moreover, in assay [6], the vesicle binding response was 139% (inactive). Besides, the values for the inhibition in assay [7], in [10] and in assay [14] were 6.29% (inactive), 7.18% (inactive) and 2% (inactive), respectively. Moreover, the superoxide response (% of plate) in assay [8] was 102% (inactive). Also, the aptamer binding inhibition in [9] is 4% (inactive). The response in [11] is -1.41% (inactive). Moreover, the binding (% of control) in assay [12] was 104% (inactive). Besides, in assay [13], the efflux inhibition (fraction of control) was 0.18 (inactive). In [15], the differentiation response is -8.27% (inactive).
In the case of `O=C(CCN1CCC(c2ccccc2)C1)c1ccc2c(c1)OCCO2` (stereo not given), the percent of DMSO control GFP in assay [1] was 102% (inactive). In addition, the GFP response vs DMSO in [2] is 134% (inactive); in assay [4], 104% (inactive). Moreover, the percent response of DMSO control in [3] is 103% (inactive). Further, in assay [5], the GFP response, % of DMSO is 102% (inactive). In assay [6], the double positive events is 47.2%. Moreover, in assay [6], the vesicle binding response was 140% (inactive). The inhibition was 13.8% (inactive) in assay [7], -9.51% (inactive) in [10] and 6% (inactive) in assay [14]. The superoxide response (% of plate) in [8] is 94% (inactive). Also, the aptamer binding inhibition in assay [9] was 5% (inactive). In assay [11], the response is 2.78% (inactive). Further, in assay [12], the binding (% of control) was 103% (inactive). In addition, the efflux inhibition (fraction of control) in assay [13] was -0.31 (inactive). Besides, the differentiation response in assay [15] was -5.05% (inactive).
